Rows were chosen to be rich in hits. Some 0.33% of all compounds tested hit in one or more screens of this group.
FXIa inh: blocks human coagulation factor XIa activity | 33,000 tested, 0.3% active | P03951 | AID 687 | inhibition, % at 10 µM | purified human FXIa, fluorogenic AMC substrate cleavage;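 active = inhibition above 40% in the primary screen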;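 also: 0% = enzyme without compound and 100% = blank wells lacking enzyme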
Target sequence (P03951 19-387 limits assumed): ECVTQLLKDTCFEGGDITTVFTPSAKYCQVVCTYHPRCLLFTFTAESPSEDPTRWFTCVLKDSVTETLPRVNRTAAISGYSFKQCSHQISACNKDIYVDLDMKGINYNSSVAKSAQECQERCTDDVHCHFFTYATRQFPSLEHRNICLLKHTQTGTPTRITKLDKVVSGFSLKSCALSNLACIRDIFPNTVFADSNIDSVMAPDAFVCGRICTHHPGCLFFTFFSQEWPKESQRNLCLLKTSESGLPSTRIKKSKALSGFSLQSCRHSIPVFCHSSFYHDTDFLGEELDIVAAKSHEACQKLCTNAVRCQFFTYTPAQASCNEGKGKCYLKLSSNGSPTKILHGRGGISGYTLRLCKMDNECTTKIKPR
Target sequence (P03951 388-625 limits assumed): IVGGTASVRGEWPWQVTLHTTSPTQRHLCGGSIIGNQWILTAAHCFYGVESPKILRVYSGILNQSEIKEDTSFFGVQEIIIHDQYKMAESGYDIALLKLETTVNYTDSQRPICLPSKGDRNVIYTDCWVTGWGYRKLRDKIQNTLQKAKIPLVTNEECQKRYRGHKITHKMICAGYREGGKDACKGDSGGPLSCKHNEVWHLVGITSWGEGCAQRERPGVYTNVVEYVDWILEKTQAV
FXIIa inh: inhibitors of human coagulation factor XIIa; inhibition, % at 10 µM; P00748; 33,000 tested, 0.2% active; purified human FXIIa, AMC substrate fluorescence, 2 h; in the data active = inhibition above about 30%;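 also: 0% = enzyme with vehicle only and 100% = no enzyme blank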
Starred values were filed as active, the others as inactive.

SMILES	FXIa inh	FXIIa inh
Cc1cc(OC(=O)c2ccco2)c2c(C)cc(=O)oc2c1	43.9*	30.8*
Cc1ccc2c(c1)-c1c(ssc1=S)C(C)(C)N2C(=O)c1ccco1	7.1	8.2
FC(F)(F)c1cnc(Oc2ccc(-c3nnco3)cc2)c(Cl)c1	-0.8	30.8*
COc1cccc(NC(=O)C(NCC2CCCCC2)c2ccccc2)c1 (centres undefined)	-0.8	2.8
COc1ccc(CC(=O)NCc2ccc3c(c2)OCO3)cc1	53.0*	6.7
COc1ccc(Cn2nnnc2C(c2ccccc2Cl)N2CCC(C(N)=O)CC2)cc1 (centres undefined)	45.4*	2.3
O=C1NCCCC2c3c(cc(Br)c(O)c3Br)OC12N1CCCCC1 (centres undefined)	-6.0	4.7
O=C1N=C(c2ccccc2)S/C1=C\c1cccs1	37.9	46.0*
COC(=O)CSc1nnc(C)n1-c1ccc(C)cc1	-5.6	8.7
COC(=O)C(Cc1c[nH]c2ccccc12)NC(C)=O (centres undefined)	102.7*	-17.0
CCN(CC)S(=O)(=O)c1csc(C(=O)NCc2ccccc2)c1	-10.8	-10.3
Cc1ccc(C2=N/C(=C\c3cccs3)C(=O)N2Nc2ccccc2)cc1	-5.8	13.7
COc1ccc(S(=O)(=O)N2CCC(C(=O)N3CCc4ccccc4C3)CC2)cc1Cl	61.4*	7.0
CC1=C(C(=O)OC2CCCCCCC2)C(c2cc3c(cc2Br)OCO3)CC(=O)N1 (centres undefined)	-6.4	9.4
CCOC(=O)Cn1c(=O)c2c(nc(Br)n2Cc2ccccc2Cl)n(C)c1=O	-5.1	3.3
N=c1c[n+](N2CCOCC2)[n-]o1	5.5	-0.1
COc1nnc(-c2ccc(N3CCCCC3)c(NC(C)=O)c2)c2ccccc12	2.2	8.7
Cc1ccc(C(=O)ONc2ccc(N=NC(=O)c3ccccc3O)cc2)cc1	42.6*	15.3
Cc1ccc(N2C(=O)C(Cl)=C(NCc3ccccc3)C2=O)c(C)c1	6.0	17.3
Cc1nc2ccccc2c(=O)n1NC(=O)c1ccc(F)cc1Cl	-0.1	-4.8
O=C1CC(N2CCN(c3nc4ccccc4s3)CC2)C(=O)N1c1cccc(F)c1 (centres undefined)	14.8	3.8
N#Cc1cc2c(nc1SCC(=O)Nc1sc3c(c1C#N)CCC3)CCC2	41.5*	2.1
O=S(=O)(Cc1ccccc1)N1CCC(c2nc(-c3cccs3)no2)CC1	45.6*	-10.2
CC1(C)c2ssc(=S)c2-c2ccccc2N1C(=O)c1ccco1	3.9	33.9*
CCOC(=O)C1=C(C)NC2=C(C(=O)CC(C)(C)C2)C1c1coc2ccccc2c1=O (centres undefined)	6.6	5.0
SMILES	FXIa inh	FXIIa inh
Cc1c(NC(=O)c2cc(C3CC3)on2)c(=O)n(-c2ccccc2)n1C	2.5	4.5
COc1cc(/C=c2\sc3n(c2=O)C(c2ccccc2)C(c2ccccc2)=NN=3)ccc1O (centres undefined)	-4.6	5.3
O=C(c1ccc(F)cc1)N1CCN(C(=O)c2cccnc2)CC1	49.8*	10.2
COCCN=C1Sc2nc3c(C)cccc3cc2CN1Cc1ccco1	43.2*	3.9
CN(c1ccc(C(=O)Nc2ccccc2C(=O)N2CCOCC2)cc1)S(C)(=O)=O	-5.2	3.9
C=CCn1c(=O)c2c(nc(Br)n2Cc2ccccc2Cl)n(C)c1=O	45.8*	2.8
CCc1c(O)nc(SCC(=O)NC(C)(C)C)n(-c2ccccc2)c1=O	43.2*	1.3
COc1cccc(C(=O)O/N=C/c2ccc(Sc3ccc(C)cc3)nc2)c1	-3.3	-3.3
CC1(C)CC(=O)c2cc(OCC(=O)NCCN3CCOCC3)ccc2O1	-9.5	1.0
COc1ccc2c(=O)cc(-c3ccccc3)n(C)c2c1	104.7*	-12.8
CNc1sc(C(=O)c2ccccc2F)c(N)c1-c1nc2ccccc2s1	-6.9	2.7
Cc1ccc(S(=O)(=O)CCSc2nc(C)cc(C(F)(F)F)c2C#N)cc1	-2.2	4.4
CCOC(=O)N1CCN(C/C(C)=C/c2ccccc2)CC1	2.1	31.0*
O=C(Nc1nccs1)C1CCCN1S(=O)(=O)c1ccc(F)cc1 (centres undefined)	3.7	3.6
CCS(=O)(=O)c1ccc2oc(Nc3ccccc3C)nc2c1	0.9	3.2
CCOc1cc(S(=O)(=O)NCc2ccccc2)c(OCC)cc1-n1cnnn1	-1.8	5.2
CCCCc1c(O)nc(SCC(=O)NC(C)(C)C)n(-c2ccccc2C)c1=O	-2.0	3.0
CCCn1c(SCc2ccon2)nc2ccccc2c1=O	-1.9	8.2
Cc1ccc(-n2c(C)nn(-c3ncc(C(F)(F)F)cc3Cl)c2=O)cc1	-1.9	16.1
CCc1ccc(CC2S/C(=C(\C#N)C(C)=O)NC2=O)cc1 (centres undefined)	49.3*	6.7
COc1ccc(CN(C#N)c2nc(SC)nc(N(C)C)n2)cc1	-6.5	1.0
O=C(c1cccc2ccccc12)n1nnc2ccccc21	48.2*	27.4
O=c1n(S(=O)(=O)c2cccc3cccnc23)c2ccccc2n1S(=O)(=O)c1cccc2cccnc12	3.3	7.9
CCOC(=O)c1ccc(N2C(=O)CC(N3CCC(Nc4ccc(F)cc4)CC3)C2=O)cc1 (centres undefined)	25.8	-11.7
COCCNC(=O)COC(=O)c1[nH]c(C)c(C(C)=O)c1C	0.2	14.1
SMILES	FXIa inh	FXIIa inh
Cc1ccc2nsnc2c1S(=O)(=O)NCCc1c(C)[nH]c2ccc(F)cc12	12.4	0.1
CC(=O)N[C@H]1C[C@@H]1c1ccccc1	3.0	5.9
COc1cc2c(cc1NC(=S)Nc1cccc(C(F)(F)F)c1)oc1ccccc12	0.6	12.8
COc1ccc(-c2nc(N)n(C(C)=O)n2)cc1	-1.9	27.1
CCc1ccccc1NC(=O)Cn1nc(C(F)(F)F)c2c1CCC2	-3.0	0.9
CCOC(=O)c1[nH]c2ccc(Cl)cc2c1-c1ccccc1	30.3	-15.3
O=C(Nc1nc2n(n1)C(c1ccc(Cl)cc1)CC(c1ccc(Cl)cc1)N2)c1ccco1 (centres undefined)	-4.0	45.9*
O=C(c1ccc(C#CC2(O)CCCCC2)cc1)N1CCN(C(c2ccccc2)c2ccccc2)CC1	2.1	1.2
Cc1ccc(NS(=O)(=O)c2ccc(OCC(=O)N3CCOCC3)cc2)cc1	99.4*	8.1
O=C(Nc1ccc2nc(-c3ccccn3)[nH]c2c1)C1CCCCC1	-0.2	3.0
COc1ccc2c3c(cccc13)NN=C2C	11.0	7.2
CC(=O)Oc1cc(OC(C)=O)c2c(C)cc(=O)oc2c1	-4.4	-1.4
Cc1ccc(C(=O)NC(Cc2c[nH]c3ccccc23)C(=O)O)cc1 (centres undefined)	6.6	10.0
O=S(=O)(NC1CC2CCC1C2)c1ccc(Br)s1 (centres undefined)	-3.5	11.1
CC1CC(C)CN(c2cc(=O)n(Cc3ccc(F)cc3)c(=O)[nH]2)C1 (centres undefined)	3.4	9.5
CC(C)c1nc2ccc(NC(=O)C3CCCCC3)cc2[nH]1	104.4*	-16.0
CC(=O)Oc1ccc2c(C)cc(=O)oc2c1	6.4	32.2*
Cc1onc(-c2c(F)cccc2Cl)c1C(=O)NC1CCSC1=O (centres undefined)	-0.5	-0.2
CCC(=O)N/C(=N/c1nc(C)cc(C)n1)Nc1cccc(OC)c1	6.7	3.1
COc1ccc2c(c1)CCc1c(C(=O)NCc3ccc(Cl)cc3)noc1-2	1.6	81.2*
Cn1cc(SCC(=O)N2CCCc3ccccc32)c2ccccc21	3.3	5.6
CCC(Sc1nc2ccccc2c2nc3ccccc3n12)C(=O)NCc1ccco1 (centres undefined)	-4.9	-2.7
Cc1ccc(-c2n[nH]c(=O)c3ccccc23)cc1S(=O)(=O)NCCO	-6.4	38.5*

Assay outcomes: PubChem BioAssay, PCMD
